Reference: PubChem BioAssay
A number with no mark means an inactive call. No rule for the calls is given here.

Target: Pantothenate synthetase (Mycobacterium tuberculosis (strain ATCC 25618 / H37Rv)) (UniProt P9WIL5)
Assay: Recombinant Mtb pantothenate synthetase (PanC) inhibitors, coupled enzyme, confirmatory (AID 375);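 also: 0% = full reaction with vehicle and 100% = no enzyme background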
Conditions: coupled enzyme assay; at 10 µM, active compounds read high

Chain of Pantothenate synthetase (Mycobacterium tuberculosis (strain ATCC 25618 / H37Rv)) (P9WIL5 whole entry, looked up): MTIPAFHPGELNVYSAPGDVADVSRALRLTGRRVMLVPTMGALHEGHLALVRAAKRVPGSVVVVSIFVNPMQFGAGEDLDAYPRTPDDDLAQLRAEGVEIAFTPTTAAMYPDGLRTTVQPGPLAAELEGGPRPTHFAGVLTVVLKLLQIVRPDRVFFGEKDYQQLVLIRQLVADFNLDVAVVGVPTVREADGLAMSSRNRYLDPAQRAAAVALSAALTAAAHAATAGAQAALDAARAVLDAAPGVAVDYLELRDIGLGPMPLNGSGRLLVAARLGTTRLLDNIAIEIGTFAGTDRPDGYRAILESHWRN

SMILES	inhibition
CC1(C)CC(=O)C2=C(C1)Nc1ccccc1N=C2	0%
COC(=O)c1nc(N)sc1-c1ccccc1	0%
CC(C)(C)NC(=O)Cn1nnnc1-c1nonc1N	4%
O=C(NCc1ccc2c(c1)OCO2)c1cc2n(n1)C(C(F)(F)F)CC(c1ccc3c(c1)OCO3)N2 (stereo not given)	0%
COC(=O)c1c(NC(=O)C2CC=CCC2C(=O)O)sc(C(N)=O)c1C (stereo not given)	1%
CCCc1cc(=O)[nH]c(/N=C(\N)Nc2ccccc2)n1	6%
CCOc1cc2[nH]c(=O)n(CCCCC(=O)N3CCCCCC3)c(=O)c2cc1OCC	2%
Cc1nnc(SCc2cc(=O)[nH]c(N3CCCCC3)n2)s1	1%
O=C(CN1C(=O)COc2ccccc21)N(Cc1cccnc1)Cc1ccccc1F	0%
CC1=CCC(C(C)(C)NC(=O)c2ccccc2)C/C1=N\O (stereo not given)	0%
CCOc1ccc(OCc2ccc(C(=O)Nc3cccc(C)n3)o2)cc1	7%
COc1cccc(N2CCN(Cc3cccnc3)CC2)c1	3%
Cc1nn(C)c(C)c1NC(=O)CCSc1nc(-c2ccco2)cc(C(F)(F)F)n1	6%
COc1ccc(-c2nc3c(c(SCC(=O)N4CCOCC4)n2)COC(C)(C)C3)cc1	0%
O=C(O)CCc1ccc(-c2ccccc2)n1CC(=O)O	0%
O=C(Nc1sc2c(c1C(=O)NCc1ccco1)CCCC2)c1ccc2c(c1)OCO2	1%
CCC1CCc2c(sc3ncnc(N4CCOCC4)c23)C1 (stereo not given)	0%
O=C(O)Cc1ccccc1C(=O)O	0%
Cc1ccccc1OCc1nnc(SCC(=O)NCc2ccccc2)n1C	0%
c1cn(CC2(Cn3ccnc3)COC2)cn1	1%

SMILES	inhibition
CCC(C(=O)O)n1c(C(F)(F)F)nc2ccccc21 (stereo not given)	4%
COc1ccc(CNC(=O)c2cc(-c3ccc(OC)c(OC)c3)on2)cc1	3%
C=C(C)CSc1nnc2[nH]c(=O)cc(N)n12	0%
COc1ccc(CCn2c(=N)c(C(=O)NCc3ccco3)cc3c(=O)n4ccccc4nc32)cc1	0%
CCCN(C(=O)CSc1nnc(-c2ccoc2C)n1N)C1CCS(=O)(=O)C1 (stereo not given)	0%
COc1ccccc1NC(=O)CSc1nnc(-c2ccncc2)o1	0%
O=S(=O)(Nc1cccnc1)c1cc(Cl)ccc1Cl	0%
CCOC(=O)N1CCC(NC(=O)Cn2cc3c(n2)CCC(C)C3)CC1 (stereo not given)	0%
COC(=O)c1ccccc1NC(=O)Cn1c(-c2nonc2N)nc2ccccc21	0%
CC(C)(C)C(=O)OCC1OC(n2cnc(C(N)=O)n2)C(O)C1O (stereo not given)	3%
O=C(COc1ccc(S(=O)(=O)NC2CCCCC2)cc1Cl)NCC1CCCO1 (stereo not given)	0%
COc1ccc(OC)c(NC(=O)c2nnn(Cc3ccc(Br)cc3F)c2N)c1	0%
FC(F)Sc1nnc(-c2cccs2)n1-c1ccccc1	0%
CCSC1=C(C#N)C(c2ccccc2OC)CC(=O)N1 (stereo not given)	4%
CCOCCCNS(=O)(=O)c1ccc2c(c1)oc(=O)n2CC(=O)OCC	8%
O=C(CCN1CCOCC1)Nc1cccc(Br)c1	10%
C=CCn1c(SCC2=C(C(=O)OCC)C(C)NC(=O)N2)nnc1C1CCCCC1 (stereo not given)	0%
Cn1c(=O)oc2cc(S(=O)(=O)N3CCC(C(=O)Nc4ccc(OC(F)(F)F)cc4)CC3)ccc21	0%
COc1cc(C2C(C#N)=C(N)OC3=C2C(=O)CC(C)(C)C3)ccc1OC(=O)N1CCOCC1 (stereo not given)	5%
Cc1ccccc1-n1nnnc1SCC(=O)Nc1ccc(S(=O)(=O)N2CCCC2)cc1	0%
